This is a sample that favours compounds with a hit; in the whole collection about 3.3% have one here.
HCV inh: blocks hepatitis C virus; Huh7.5.1 HCVcc-Cre infection, luciferase reporter, 44 h; Potency, µM (highest dose often 41.8 µM), actives largely listed as inhibitors; 340,000 tested, 3.4% active; AID 651820; active = well fitted inhibition curve with a large enough effect; inconclusive = small, poorly fitted or top-dose-only effect, or another doubt; inactive = no such curve, though single readings can be large or run the other way
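1,000 cells/well; 4 h culture; + compound; + HCVcc-Cre (~0.5 moi); 44 h; luciferase substrate, RT 15 min; read 15 sec.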
Vaccinia mCherry: vaccinia inhibition (mCherry reporter); Vaccinia virus mCherry reporter infection, fluorescence; Potency, µM (titrated, usually from 36.5 µM), hits mostly inhibitors; 310,000 tested, 0.63% active; calls by dose curve; tested in A549 cells; also: nearly all actives have a fitted effect of over 35% in size
VACV Venus inh: vaccinia inhibition (Venus reporter) | Vaccinia virus Venus reporter expression, fluorescence | 330,000 tested, 0.46% active | Potency, µM (top dose mostly 36.5 µM), most hits filed as inhibitors | AID 720580; calls by dose curve; tested in A549 cells; also: nearly all actives have a fitted effect of over 30% in size
Each line names hits and unclear results; the compound was inactive in the other large screens.

COc1ccc(-c2nc(CSCC(=O)N3CCc4ccccc4C3)c(C)o2)cc1OC	HCV inh inconclusive
Cc1ccc(CNC(=O)c2ccc3c(O)c(S(=O)(=O)c4ccccc4)c(=O)[nH]c3c2)cc1	none (no result: HCV inh)
CCOc1c(C)cc(S(=O)(=O)NCc2ccccn2)c(C)c1C	none
Cc1cc2oc(C(=O)NCCc3ccc(S(N)(=O)=O)cc3)cc(=O)c2cc1C	none
O=C(N/N=C1\C/C(=N\NC(=O)c2ccncc2)c2ccccc21)c1ccncc1	HCV inh inconclusive
COc1ccc(C)cc1Nc1n[n+](-c2ccccc2)c(-c2c(OC)ccc3ccccc23)s1	HCV inh 31.6µM, Vaccinia mCherry 14.1µM, VACV Venus inh inconclusive
Cc1oc2c(cc(NS(=O)(=O)c3ccc(Cl)cc3)c3ccccc32)c1C(=O)OCc1ccccc1	none (no result: HCV inh)
Cc1n[nH]c2ccc(Br)cc2c1=O	none (no result: HCV inh)
Cc1cccc(C(=O)n2cnnc2N)c1	none
COc1ccccc1NC(=O)N1CCN(c2cccc(C(F)(F)F)c2)CC1	HCV inh 11.2µM (no result: Vaccinia mCherry, VACV Venus inh)
COc1cc(-c2noc(-c3ccc(NC4CCCCC4)c([N+](=O)[O-])c3)n2)cc(OC)c1OC	none (no result: HCV inh)
O=[N+]([O-])c1ccc(S(=O)(=O)N2CCn3cccc3C2c2ccccc2F)cc1 (stereo not drawn)	Vaccinia mCherry 11µM, VACV Venus inh inconclusive (no result: HCV inh)
Cc1cc(C(=O)N2CCC2(C)C(=O)Nc2cccc3c2CCCC3)nn1C (stereo not drawn)	none (no result: HCV inh)
O=C1c2cnc3nc(SCc4cccc(Cl)c4)nn3c2CC2c3ccccc3CCN12 (stereo not drawn)	HCV inh 11.2µM (no result: Vaccinia mCherry, VACV Venus inh)
CN(C)CCCn1cnc2c(c1=N)C(c1ccccc1)c1ccc3ccccc3c1O2 (stereo not drawn)	HCV inh 8.91µM, Vaccinia mCherry inconclusive, VACV Venus inh 17.8µM
COc1ccc(NC(=S)NNc2ccc([N+](=O)[O-])cc2S(=O)(=O)Nc2ccc(C)cc2C)cc1	HCV inh 14µM
O=C(NCc1ccc(Cl)cc1)c1cnc2sc(N3CCCC3)nn2c1=O	none (no result: HCV inh)
Cc1cc(N2CCN(C)CC2)nc2ccc(NC(=O)Nc3cccc(Cl)c3)cc12	none (no result: HCV inh)
O=C(NCCc1ccc(Cl)cc1)c1ccc(CSCc2ccccc2Cl)o1	none (no result: HCV inh)
C(=N\Nc1nc2ccccc2[nH]1)/c1ccccc1	none
CCOc1ccc(NS(=O)(=O)c2cc(C(=O)N3CCCC3)ccc2Cl)cc1	HCV inh inconclusive
Cc1ccc(C)c(C(=O)COC(=O)C2CCN(c3ccc(C(F)(F)F)cn3)CC2)c1	none
CCCOc1ccc2c(CC)cc(=O)oc2c1C	HCV inh inconclusive
Cc1ccc(-c2nc(CS(=O)CC(=O)NCc3ccc(Cl)cc3)c(C)o2)cc1 (stereo not drawn)	HCV inh 11.2µM
O=C(CSCc1ccccc1Cl)N1CCN(c2ccc(Cl)cc2)CC1	none (no result: HCV inh)
O=C(Cc1cccc(NC(=O)C2CCCN(C(=O)CCc3ccccc3)C2)c1)Nc1cccc(C(=O)N2CCCCC2)c1 (stereo not drawn)	HCV inh 4.5µM
COc1ccc2sc(-c3ccc(S(C)(=O)=O)cc3)c(-c3ccc4c(c3)OCCO4)c2c1	HCV inh inconclusive
O=C(c1cnc(Cl)c(Cl)c1)N1CCN(S(=O)(=O)c2cccs2)CC1	none (no result: HCV inh)
Cc1c(C(=O)Nc2nccs2)sc2nc(-c3cccs3)cc(C(F)(F)F)c12	HCV inh 11µM (no result: Vaccinia mCherry, VACV Venus inh)
COc1ccc(OC(=O)c2cccc([N+](=O)[O-])c2)c(C(=O)/C=C/c2cccs2)c1	VACV Venus inh inconclusive (no result: Vaccinia mCherry)
COc1ccccc1N1CC(O)=C(c2nc3ccccc3c(=O)[nH]2)C1=N	HCV inh inconclusive, Vaccinia mCherry 5.62µM, VACV Venus inh inconclusive
Cc1cc(N/N=C/c2ccc(F)cc2)nc(NCc2ccccc2)n1	HCV inh 11.2µM, Vaccinia mCherry inconclusive
CSc1nc(N)c2cn[nH]c2n1	HCV inh inconclusive
CCN(C(=O)CSc1nnc(-c2cccs2)n1CC)C1CCS(=O)(=O)C1 (stereo not drawn)	none
Cc1occc1C(=O)N1CCC2(CCCN(Cc3ccc(F)c(F)c3)C2)C1 (stereo not drawn)	HCV inh inconclusive
O=C(NCc1cccs1)c1ccc(Cn2c(SCc3cccc(F)c3)nc3cccnc32)cc1	none (no result: HCV inh)
COc1ccccc1NC(=O)Nc1nc(CC(=O)NCc2ccccn2)cs1	HCV inh inconclusive
Cc1cccc(-c2nc(CSCC(=O)N3CCN(c4ccccn4)CC3)c(C)o2)c1	HCV inh 11µM (no result: Vaccinia mCherry, VACV Venus inh)
Cc1ccc(Cl)cc1NC(=S)NCCCSC1CCCCC1	HCV inh 10µM
Cc1ccc(/C=N/Nc2cc(C)nc(NCc3ccccc3)n2)cc1	HCV inh 7.08µM, Vaccinia mCherry inconclusive
CNC(=O)c1cnc2sc(N3CCCCCC3)nn2c1=O	none (no result: HCV inh)
COc1cc2sc(-c3ccc(S(C)(=O)=O)cc3)c(-c3ccc4c(c3)OCO4)c2cc1OC	HCV inh 2.82µM, Vaccinia mCherry inconclusive

Compound activity: PubChem, National Center for Advancing Translational Sciences (NCATS)
